The results in this text go back to paper PMC8384837, “Expanding the binding specificity for RNA recognition by a PUF domain”.

This assay deals with PUM1 PUF domain R3-ARC (Homo sapiens, UniProt Q14671 828-1176, C935A;Q939C). Nature of the assay: yeast three-hybrid, YBZ-1, SC-Leu-His + 0.5 mM 3-AT, 4 days. The settings on record: tags: N-Gal4 AD-HA kept; label: inside an RPR1-promoter hybrid RNA with tandem MS2 sites; ssRNA. A digest of the protocol:
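The interaction score is the logarithmic change in variant frequency from input to selection. It uses log2, with a pseudocount of 1 for absent variants, and frequencies came from PCR-amplified, Illumina-sequenced repeat regions. The libraries were Pumilio-1 PUF domains randomized at the three base-contacting residues per repeat, co-expressed with matching RNA elements in strain YBZ-1 (LexA–MS2 coat fusion, HIS3 reporter). Plating lasted four days on SC-Leu (input) or SC-Leu-His + 0.5 mM 3-AT (selection).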
Take “GGCUAGAACUAGUGGAUCCCCCGGCGCCCGGCGGCUCGAGCCCGGGUAAGUGUAAAUAGUCUGCAUGCCGCCGGGCGCCAUGCCUGCAGGUCGACUCUAGAAAACAUG”: the binding signal was 3.8 log2 enrichment (interaction score). The value for “GGCUAGAACUAGUGGAUCCCCCGGCGCCCGGCGGCUCGAGCCCGGGUAAGUGUAAGUAGUCUGCAUGCCGCCGGGCGCCAUGCCUGCAGGUCGACUCUAGAAAACAUG” was 0.43 log2 enrichment (interaction score). The value for “GGCUAGAACUAGUGGAUCCCCCGGCGCCCGGCGGCUCGAGCCCGGGUAAGUGUAAUUAGUCUGCAUGCCGCCGGGCGCCAUGCCUGCAGGUCGACUCUAGAAAACAUG” was 1.82 log2 enrichment (interaction score).
